The campaign covered roughly 190,000 compounds. About 360 (0.19%) were called active. About 2% were inconclusive and are not listed. The sample holds actives, similar compounds and a random draw of the others, so the mix is not that of the screen.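 How the source made its calls: active means GTP binding activity at least 20 points away from 100%, either lowered or raised; inconclusive means signal likely due to the compound's own green fluorescence; inactive means the rest.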
What follows are molecules tested against Ras-related protein Rab-2A (Canis lupus familiaris) (UniProt P61105) (assay: Rab2 wt fluorescent GTP binding changes, either direction – biochemical, dog, bead-based flow cytometry, multiplex, primary screen (AID 760;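 further: 0% = beads with excess unlabeled GTP and 100% = no-compound control corrected for plate trend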)). Details: GST-Rab2 wt beads, Bodipy-GTP binding, at 10 µM.

Structure (SMILES)	GTP binding activity
Clc1ccc(CN2CCN(/N=C/c3cccnc3)CC2)cc1	101% (inactive)
COc1ccc(S(=O)(=O)N2CCOCC2)cc1NC(=O)CSc1ncnc2ccccc12	93% (inactive)
C/C=C/C=C/C(=O)OCC(=O)Nc1ccc(Cl)cc1	93% (inactive)
CCOC(=O)c1ccc(NC(=O)C2CC(=O)Nc3nc4ccccc4n32)cc1 (stereo not drawn)	94% (inactive)
Cc1ccc(C2=NN(C(=O)COc3ncnc4ccccc34)C(c3ccco3)C2)cc1 (stereo not drawn)	93% (inactive)
O=C(CCC(=O)N1CCCC1)Nc1ccc([N+](=O)[O-])cc1	101% (inactive)
CCN(CC)N=Nc1cccc(NC(C)=O)c1	95% (inactive)
Cn1cc(-c2ccccc2)cc(C#N)c1=O	98% (inactive)
O=C1CCC(=O)N1c1ccc(NCCc2ccccc2F)c([N+](=O)[O-])c1	101% (inactive)
Cc1ccc(CN2CCC(N3CCC(C(=O)NCC4CCCO4)CC3)CC2)o1 (stereo not drawn)	97% (inactive)
O=C(/C=C\c1cn(-c2ccccc2)nc1-c1cccs1)N1CCOCC1	104% (inactive)
C=CCN(CC=C)S(=O)(=O)c1ccc(C(=O)Nc2sc3c(c2C(N)=O)CCCCC3)cc1	101% (inactive)
O=C(Nc1ccc2oc(-c3ccccc3F)nc2c1)c1ccco1	96% (inactive)
CCCn1c(N)c(C(=O)CSc2nc3ccccc3c(=O)n2-c2ccc(OC)cc2)c(=O)[nH]c1=O	92% (inactive)
CCOC(=O)c1ccc(Nc2cc(C)nc3nc(C)nn23)cc1	98% (inactive)
O=C1NC2(CCCCCC2)C(=O)N1CCS(=O)(=O)Oc1ccccc1	96% (inactive)
CCCOCC(O)CC(CC)C(=O)NNC(=S)Nc1ccccc1 (stereo not drawn)	100% (inactive)
COc1ncnc2sc3c(c12)CCCC3	102% (inactive)
CCOC(=O)C1=C(CN2CCCCCC2)NC(=O)NC1c1cccc([N+](=O)[O-])c1 (stereo not drawn)	97% (inactive)
O=C(NCc1ccccc1Cl)C1CCN(S(=O)(=O)N2CCOCC2)CC1	104% (inactive)
O=C(NNC(=O)c1ccccc1[N+](=O)[O-])Nc1ccccc1C(F)(F)F	101% (inactive)
CC1CC(C)CN(C(=O)CSc2ccsc2[N+](=O)[O-])C1 (stereo not drawn)	102% (inactive)
COc1cccc(CNC(=O)Cc2csc(Nc3nc(=S)[nH]c4ccccc34)n2)c1	93% (inactive)

Structure (SMILES)	GTP binding activity
CCCC(c1nnnn1C(C)(C)C)N1CCN(Cc2ccccc2)CC1 (stereo not drawn)	98% (inactive)
C=CCN1C(=O)C(O)(CC(=O)c2ccccn2)c2ccccc21 (stereo not drawn)	107% (inactive)
CN(C)c1nc(-c2cccnc2)nc(-c2ccc(Cl)cc2)c1C#N	98% (inactive)
COc1ccc(N2CCN(C(=O)CNS(=O)(=O)c3ccc(C)c(C)c3)CC2)cc1	96% (inactive)
CCCSc1nc2[nH]ncc2c(=O)[nH]1	99% (inactive)
COc1ccc(-n2c(C)nn(CC3CC3)c2=O)cc1	100% (inactive)
COc1ccc(OC)c(-c2csc(NC(=O)C3=NNC(=O)CC3)n2)c1	96% (inactive)
CC(Sc1nnnn1C1CCCCC1)C(=O)O (stereo not drawn)	101% (inactive)
CCNC(=O)COC(=O)/C=C/c1c(C)nn(Cc2cccc(OC)c2)c1Cl	95% (inactive)
O=C(Nc1cccnc1)c1ccc(Cl)cc1[N+](=O)[O-]	103% (inactive)
S=C(Nc1ccc(Br)cc1Cl)NC1CCN(Cc2ccccc2)CC1	100% (inactive)
COc1ccc(CCNC(=O)CCn2c(=O)c3ccccc3n(CC(=O)NCC3CCCO3)c2=O)cc1OC (stereo not drawn)	96% (inactive)
CCOC(=O)c1nc(Nc2ccc(C(=O)OC)cc2)c2ccccc2n1	77% (active)
Cn1c(N)cc(-c2ccc(F)cc2)c(C#N)c1=O	97% (inactive)
CN(C)CCOCCOc1ccc(Cl)c2ccccc12	106% (inactive)
CCOC(=O)c1oc2c(CN3CCN(CCO)CC3)c(O)c(CC)cc2c(=O)c1-c1nc2ccccc2s1	99% (inactive)
N#C/C(C(=S)Nc1ccccc1)=C1/NN=C(N2CCOCC2)N1c1ccccc1	90% (inactive)
COCCN(CCOC)S(=O)(=O)c1ccc(C(=O)Nc2nc3c(s2)CCc2ccccc2-3)cc1	102% (inactive)
CCOc1ccccc1Nc1ccc(C(=O)O)cc1[N+](=O)[O-]	99% (inactive)
O=C(NNC(=S)NC(=O)c1cn(-c2ccccc2)nc1-c1ccccc1)c1ccncc1	90% (inactive)
N#C/C(=C\c1ccc(-c2cccc([N+](=O)[O-])c2)o1)C(=O)NCCN1CCOCC1	92% (inactive)
Cc1cc(CNCc2c(C(=O)N(C)Cc3ccccc3)nc3ccccn23)nn1C	101% (inactive)
Cc1nnsc1C(=O)Nc1cccc(Cl)c1C	95% (inactive)

Structure (SMILES)	GTP binding activity
COc1ccc(CC(=O)NCc2nnc(SCC(=O)Nc3ncc(C)s3)n2C)cc1	98% (inactive)
CSc1ncccc1C(=O)NC1CCCCCC1	99% (inactive)
CCN(CC)S(=O)(=O)c1ccc(N2CCCC2)c(NS(=O)(=O)c2cccs2)c1	94% (inactive)
CCOC(=O)C1(Cc2ccccc2C(F)(F)F)CCN(C(=O)c2cc(C)n(C)n2)CC1	98% (inactive)
COc1ccc(S(=O)(=O)N2CCOCC2)cc1C(=O)Nc1nc2ccccc2s1	72% (active)
Cc1cc(C)n(CC(=O)Nc2ccc([N+](=O)[O-])cc2)n1	96% (inactive)
COc1cc(/C=N/Nc2ccc(C)cc2)cc(Br)c1O	94% (inactive)
CC(C)=CCN1CCN(Cc2ccc(Oc3ncccn3)cc2)CC1CCO (stereo not drawn)	100% (inactive)
COc1ccc(C/C(N)=N/OC(=O)c2ccco2)cc1OC	101% (inactive)
O=C(O)/C=C/c1cn(-c2ccccc2)nc1-c1cccs1	93% (inactive)
CC1(C)CN(c2ccc(-c3ccnc4ncnn34)cc2)C1=O	99% (inactive)
CCOC(=O)c1sc(NC(=O)CSc2n[nH]c(CC)n2)nc1C	97% (inactive)
COc1ccc(OC)c(-n2c(=S)[nH]c3cc(C(=O)N4CCCCC4)ccc3c2=O)c1	100% (inactive)
CS/C(=C\[N+](=O)[O-])Nc1ccc(C)cc1	100% (inactive)
O=C(CCn1c(=O)[nH]c2ccccc2c1=O)NCCCN1CCN(c2cccc(Cl)c2)CC1	101% (inactive)
COC(=O)C1=C(C)NC(=O)/C1=C/c1ccc(CNS(=O)(=O)c2ccc(C)cc2)o1	100% (inactive)
Cc1ccc(N(C(=O)c2ccc(S(=O)(=O)N(C)C)cc2)C2C=CS(=O)(=O)C2)cc1 (stereo not drawn)	99% (inactive)
Cc1ccc2cc(CN(c3ccc(C)c(C)c3)S(C)(=O)=O)c(=O)[nH]c2c1	98% (inactive)
COc1cc(OC)c(C(=O)N2CCCC2)cc1OC	98% (inactive)
CCN(c1ccccc1)S(=O)(=O)c1ccc2[nH]c(=O)[nH]c2c1	99% (inactive)
CC(=O)NC1C(OCc2ccccc2)OC(COC(C)=O)C(OC(C)=O)C1OC(C)=O (stereo not drawn)	100% (inactive)
CCOC(=O)CN/C=C(\C#N)c1ccc(F)cc1	102% (inactive)
CN(C)CCCn1c(SCCN2C(=O)c3ccccc3C2=O)nc2ccccc2c1=O	95% (inactive)

Structure (SMILES)	GTP binding activity
COc1ccc(Cl)cc1N(CC(=O)N/N=C/c1ccc(OCC(N)=O)cc1)S(C)(=O)=O	99% (inactive)
Cc1ccc(NC(=S)N(Cc2ccco2)C(C)c2cccs2)cc1 (stereo not drawn)	101% (inactive)
O=C(Nc1ccc(F)c([N+](=O)[O-])c1)C1CC(=O)N(Cc2ccccc2)C1 (stereo not drawn)	92% (inactive)
Cc1ccc(N(C(=O)Cc2cccs2)C2C=CS(=O)(=O)C2)cc1Cl (stereo not drawn)	100% (inactive)
CSc1nsc(SC)c1NC(=O)OC1CCCCC1	31% (active)
CC(C)CCC(C)NC(=O)c1ccc2nccnc2c1 (stereo not drawn)	97% (inactive)
Cc1ccc(NC(=S)NC(=O)c2ccc(-c3ccccc3)cc2)c(C)c1	97% (inactive)
COc1c(F)c(F)c(C(=O)O)c(Nc2ccccc2C)c1F	97% (inactive)
CCN(CC(=O)NCc1cccs1)S(=O)(=O)c1ccc(NC(C)=O)cc1	96% (inactive)
C/C(=N\Nc1ncc(Cl)cc1Cl)c1cccs1	98% (inactive)
COc1ccc(/C=N/Nc2ncnc3sc4c(c23)CCCC4)cc1O	71% (active)
COc1ccc(NC(=O)c2c(SC)nsc2SC)cc1	100% (inactive)
CC(=O)Nc1ccc(S(=O)(=O)Nc2nccc(/C=C/c3ccccc3F)n2)cc1	99% (inactive)
CCN1CCN(C(=O)CCN2C(=O)c3ccccc3C2=O)CC1	98% (inactive)
CCN(CC(=O)NC(=O)NCc1ccccc1)Cc1nc2ccccc2c(=O)[nH]1	101% (inactive)
O=C(Cc1ccccc1)N1CCN(S(=O)(=O)c2ccc([N+](=O)[O-])cc2)CC1	98% (inactive)
CCOc1ccccc1N1CCN(C(=O)COc2ccc3c(C)cc(=O)oc3c2)CC1	98% (inactive)
COc1ccc2oc(=O)c(C(=O)N3CCCC3)cc2c1	98% (inactive)
O=c1[nH]n2c(-c3ccccc3)nc(O)c2c2ccccc12	95% (inactive)
COc1cccc(CN(C)CC(=O)Nc2sc3c(c2C#N)CCC3)c1	92% (inactive)
Cc1ccc(Nc2c(F)c(F)c(F)c(F)c2C(=O)O)c(C)c1	131% [activator] (active)
NC(=O)Cn1nc([N+](=O)[O-])nc1Oc1ccc(Br)cc1	97% (inactive)
Cc1nc(N2CCCCC2)sc1C=O	105% (inactive)

Structure (SMILES)	GTP binding activity
Cc1cc(C)n(-c2nc(C(F)(F)F)nc3ccccc23)n1	96% (inactive)
CC(C)NC(=O)/C(C#N)=C\c1ccc(N(C)C)c(Br)c1	94% (inactive)
NS(=O)(=O)c1ccc(NC(=O)COC(=O)c2ccco2)cc1	97% (inactive)
O=C(COC(=O)C12CC3CC(CC(O)(C3)C1)C2)NC12CC3CC(CC(C3)C1)C2	100% (inactive)
Cc1ccc(CSc2nc3[nH]ncc3c(=O)[nH]2)cc1	79% (active)
Cc1cc(=O)oc2c1c(C)nn2-c1ccc(Cl)cc1	100% (inactive)
O=C(N/C(=C\c1ccc(F)cc1)C(=O)N1CCCCCC1)c1ccccc1	98% (inactive)
COc1ccc(C2CC(c3cccs3)Nc3nnnn32)cc1 (stereo not drawn)	98% (inactive)
O=c1/c(=C/c2ccc(CNS(=O)(=O)c3ccccc3)o2)sc2n1CCN=2	74% (active)
CCCC(=O)OCC(=O)Nc1cc(Cl)ccc1[N+](=O)[O-]	92% (inactive)
Cc1ccc(S(=O)(=O)N2CCOCC2)cc1NC(=O)CSc1nnc(N)s1	98% (inactive)
COc1cc(CN(C)Cc2nc3cc(C(F)(F)F)ccc3c(=O)[nH]2)ccc1OC(F)F	94% (inactive)
COc1ccc(CCNC(=O)COC(=O)Cc2cc(OC)c(OC)c(OC)c2)cc1	96% (inactive)
CCc1nnc(NC(=O)CSc2nnnn2-c2cccc(C(C)=O)c2)s1	97% (inactive)
O=C(CC1SC(=Nc2ccccc2F)N(CCN2CCOCC2)C1=O)Nc1ccc(F)cc1F (stereo not drawn)	97% (inactive)
CN1C(=O)/C(=C\c2ccc(-c3ccccc3)o2)SC1=S	88% (inactive)
O=C(Nc1nnc(C2CC2)s1)C1=NN(C2CCS(=O)(=O)C2)C(=O)CC1 (stereo not drawn)	96% (inactive)
COc1ccc(C(=O)CSc2nnnn2C)c(OC)c1	98% (inactive)
COc1ccc(-c2nn(-c3ccccc3)cc2CN2CCCO2)c(F)c1	100% (inactive)
COc1ccc(/C=N/NC(=O)c2ccncc2)cc1CN1CCCc2ccccc21	95% (inactive)
CCCOC1CCCN(Cc2cn(C)nc2-c2ccccc2F)C1 (stereo not drawn)	96% (inactive)
